Records with an inconclusive call do not appear. The source made the active and inactive calls. Rule for the calls: active = hit-call score of the fitted dose curve at least 0.9, where 1 is the maximum; inconclusive = response in the unintended direction; inactive = score below 0.9.
Key:
[1] = TOX21_p53_BLA_p2_viability: Viability Assessment in the Tox21 HCT-116 p53 Agonism Beta-lactamase Assay, Phase 2 (AID 2283591);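 note: compound exposure lasted 16 h at 37 °C; actives lower the ATP signal meaning cytotoxicity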
Procedure, shortened: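 HCT-116 p53-bla cells (4000/well) rested 5 h at 37C, then received compounds in DMSO (217-fold dilution) for 16 h at 37C, 5% CO2. After the CCF4 read, CellTiter-Glo was added; ATP luminescence was read after 30 min at room temperature.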

[2] = target: Cellular tumor antigen p53 (Homo sapiens) (UniProt P04637); test: TOX21_p53_BLA_p2_ratio: Tox21 HCT-116 p53 Agonism Beta-lactamase Assay, Ratio, Phase 2 (AID 2283592)
Sequence of Cellular tumor antigen p53 (Homo sapiens) (P04637 whole entry, looked up): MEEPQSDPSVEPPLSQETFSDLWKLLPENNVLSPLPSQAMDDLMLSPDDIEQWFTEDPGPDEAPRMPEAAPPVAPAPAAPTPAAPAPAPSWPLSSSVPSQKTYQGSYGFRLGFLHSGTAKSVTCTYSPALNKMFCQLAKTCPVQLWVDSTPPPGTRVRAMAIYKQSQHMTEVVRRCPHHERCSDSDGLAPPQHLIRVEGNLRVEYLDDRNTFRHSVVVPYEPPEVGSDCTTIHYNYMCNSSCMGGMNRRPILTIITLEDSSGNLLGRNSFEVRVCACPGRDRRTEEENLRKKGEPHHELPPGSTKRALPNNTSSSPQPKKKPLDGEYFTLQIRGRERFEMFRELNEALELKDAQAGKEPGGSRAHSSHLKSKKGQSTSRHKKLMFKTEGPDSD
Procedure, shortened: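 First, HCT116 reporter cells settle for 5 h at 37C. Next, DMSO compound solutions are pinned in (217-fold dilution) and left 16 h. Finally, CCF4-AM substrate is loaded 2 h at room temperature and the 460/530 nm ratio read.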

[3] = TOX21_p53_BLA_p3_viability: Viability Assessment in the Tox21 HCT-116 p53 Agonism Beta-lactamase Assay, Phase 3 (AID 2283593);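 note: cells exposed to compound for 16 h before reading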
Procedure, shortened: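 HCT-116 cells (4000/well) rested 5 h at 37C, then got DMSO compounds by pin tool (217-fold dilution) for 16 h at 37C, 5% CO2. After the bla read, CellTiter-Glo was added and luminescence read at 30 min, room temperature.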

[4] = target: Cellular tumor antigen p53 (Homo sapiens) (UniProt P04637); test: TOX21_p53_BLA_p3_ratio: Tox21 HCT-116 p53 Agonism Beta-lactamase Assay, Ratio, Phase 3 (AID 2283596)
Procedure, shortened: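 Cells were seeded at 4000/well, rested 5 h at 37C, then dosed with DMSO compound solutions (217-fold dilution) for 16 h. CCF4-AM substrate was loaded for 2 h at room temperature, and the 460/530 nm emission ratio was fitted for gain of signal versus DMSO.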

[5] = TOX21_p53_BLA_p4_viability: Viability Assessment in the Tox21 HCT-116 p53 Agonism Beta-lactamase Assay, Phase 4 (AID 2283597);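 note: hits lower the luminescence signal meaning cytotoxicity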
Procedure, shortened: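 4000 HCT116 cells per well; 5 h attachment; compounds from DMSO, 217-fold dilution; 16 h at 37C. Then CCF4-AM, 2 h RT, followed by CellTiter-Glo, 30 min RT, luminescence. Decrease = cytotoxicity.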

[6] = target: Cellular tumor antigen p53 (Homo sapiens) (UniProt P04637); test: TOX21_p53_BLA_p4_ratio: Tox21 HCT-116 p53 Agonism Beta-lactamase Assay, Ratio, Phase 4 (AID 2283601)
Procedure, shortened: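 HCT116 cells carrying an inducible beta-lactamase reporter were plated at 4000 cells/well, rested 5 h, then exposed to compounds in DMSO (217-fold dilution) for 16 h at 37C. CCF4-AM substrate was loaded 2 h at room temperature; 460/530 nm emission ratio scored gain-of-signal versus DMSO.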

[7] = target: Cellular tumor antigen p53 (Homo sapiens) (UniProt P04637); test: TOX21_p53_BLA_p5_ratio: Tox21 HCT-116 p53 Agonism Beta-lactamase Assay, Ratio, Phase 5 (AID 2283599)
Procedure, shortened: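 HCT-116 cells carrying a p53-inducible beta-lactamase reporter were seeded at 4000 cells/well and dosed after 5 h with compound in DMSO (217-fold dilution). After 16 h at 37C, CCF4-AM substrate was added for 2 h, and the 460/530 nm emission ratio was scored as gain-of-signal versus DMSO.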

Measured: outcome

O=[N+]([O-])c1cccc(I)c1
inactive: [1] | [2] | [3] | [4] | [5] | [6]

CC(C)(c1ccc(Oc2ccc3c(c2)C(=O)OC3=O)cc1)c1ccc(Oc2ccc3c(c2)C(=O)OC3=O)cc1
inactive: [1] | [2] | [3] | [4] | [7]

CC(C)(C)C(=O)OCOC(=O)C1N2C(=O)CC2S(=O)(=O)C1(C)C (configuration not stated)
inactive: [1] | [2] | [3] | [4] | [5] | [6]

CN(C)CCOCCN(C)CCO
inactive: [1] | [2] | [3] | [4] | [7]
